TexasRed fluor: Total Fluorescence Counterscreen for Inhibitors of the Interaction of Thyroid Hormone Receptor and Steroid Receptor Coregulator 2. 280,000 tested, 0.29% active. TRb/SRC2 Texas Red total fluorescence interference. Potency, µM (series often up to 106 µM), for inactives: top-dose fluorescence change, negative = quenching; active = well fitted curve in either direction with a large enough effect; inconclusive = small, poorly fitted or top-dose-only effect
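Flags fluorescent or light-absorbing compounds by total fluorescence, S + 2P, at 555 nm excitation and 632 nm emission. Mixture: 20 nM Texas Red SRC2 peptide, 0.6 uM human TRb LBD, 1 uM T3, 5% DMSO; compound exposure 5 h at ambient temperature.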
Tau FP inhib: qHTS for Inhibitors of Tau Fibril Formation, Fluorescence Polarization; Microtubule-associated protein tau (Homo sapiens), P10636; K18 P301L tau heparin fibrillization, Alexa594 FP, 6 h; Potency, µM (series often up to 57.7 µM), inactives show at the top dose activity, negative = inhibition, usual class: inhibitors; 280,000 tested, 0.39% active; note: nearly all actives have a fitted effect of over 55% in size
Target sequence (P10636 561-689 P618L limits assumed): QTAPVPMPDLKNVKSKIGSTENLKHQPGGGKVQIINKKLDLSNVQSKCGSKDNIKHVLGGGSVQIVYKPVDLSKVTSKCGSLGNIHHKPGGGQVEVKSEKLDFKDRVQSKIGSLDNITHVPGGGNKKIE
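Heparin (20 uM) drove fibril formation of recombinant tau K18 P301L, 15 uM unlabeled with 0.24 uM Alexa 594 label, for 6 hr at 37 C in 100 mM sodium acetate pH 7. Fluorescence polarization (555/632 nm) read 1 hr after 30 uM ThT.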
Tau fluor cs: Counterscreen qHTS for Inhibitors of Tau Fibril Formation, Fluorescence Polarization. tau K18 P301L Alexa594 fluorescence, heparin fibrillization. Potency, µM (doses to about 57.7 µM), for the others: at the highest dose activity change, negative = decrease. 280,000 tested, 0.93% active; note: nearly all actives have a fitted effect of over 55% in size
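Human tau K18 P301L (15 uM unlabeled, 0.24 uM Alexa 594-labeled) in 100 mM sodium acetate pH 7 with 20 uM heparin, 6 hr at 37 C. ThT 30 uM added, 1 hr ambient; Alexa 594 FP and total fluorescence read at 555/632 nm.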
Tau ThT inhib: qHTS for Inhibitors of Tau Fibril Formation, Thioflavin T Binding. recombinant tau K18 P301L, heparin-induced fibrillization, ThT fluorescence. Potency, µM (series often up to 57.4 µM), for inactives: at the top dose activity, negative = inhibition, usual class: inhibitors. 270,000 tested, 2.1% active; note: nearly all actives have a fitted effect of over 55% in size
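Fibril formation assay: tau K18 P301L at 15 uM with trace Alexa 594 label, heparin inducer 20 uM, pH 7 sodium acetate buffer, 37 C for 6 hr; endpoint ThT signal.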
TRb SRC2 PPI: qHTS for Inhibitors of the Interaction of Thyroid Hormone Receptor and Steroid Receptor Coregulator 2 | Thyroid hormone receptor beta (Homo sapiens), P10828 | TRbeta-SRC2 peptide binding, fluorescence polarization; receptor liganded with 1 µM T3 | Potency, µM (series often up to 106 µM), for inactives: top-dose activity change, negative = inhibition, usual class: inhibitors | 280,000 tested, 0.065% active | AID 1469, 2008;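 note: plate controls were bound peptide for no effect and peptide without receptor for full effect; nearly all actives have a fitted effect of over 50% in size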
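Read-out is fluorescence polarization (555 nm excitation, 632 nm emission) of a Texas Red SRC2 coactivator peptide; loss of signal reflects blocked binding to human TRb ligand-binding domain in the presence of 1 uM T3.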
RGS12 GoLoco inh: qHTS Assay for Inhibitors of RGS12 GoLoco Motif Activity (Red Fluorophore); Guanine nucleotide-binding protein G(i) subunit alpha-1 (Homo sapiens), P63096; Gai1:RGS12 GoLoco peptide FP, rhodamine, 10 min; Potency, µM (highest dose often 61.6 µM), for inactives: at the top dose activity, negative = inhibition, most hits filed as inhibitors; 230,000 tested, 0.44% active; AID 880, 2007; active = well fitted inhibition curve with a large enough effect, not every such curve was filed as active; inactive = no such curve, though single readings can be large or run the other way; note: nearly all actives have a fitted effect of over 30% in size
Target sequence (P63096 whole entry, looked up): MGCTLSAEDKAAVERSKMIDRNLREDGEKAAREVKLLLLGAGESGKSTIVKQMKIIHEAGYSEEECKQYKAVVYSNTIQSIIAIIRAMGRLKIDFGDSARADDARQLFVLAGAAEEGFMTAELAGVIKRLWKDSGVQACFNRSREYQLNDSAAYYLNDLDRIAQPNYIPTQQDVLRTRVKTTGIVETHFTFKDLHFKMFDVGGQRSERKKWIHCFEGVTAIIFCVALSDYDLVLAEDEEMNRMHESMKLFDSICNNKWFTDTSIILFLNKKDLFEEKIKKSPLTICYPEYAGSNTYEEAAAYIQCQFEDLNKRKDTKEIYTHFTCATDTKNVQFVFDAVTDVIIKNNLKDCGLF
* marks the source's active call; other numbers are inactive results; [ ] = another dose, or the depositor's remark. Hits are enriched below; roughly 3.1% of the tested compounds scored in any of these assays. Unless noted, calls come from the whole dose curve; as a rule, active = well fitted curve in the direction sought with a large enough effect; inconclusive = small, poorly fitted or top-dose-only effect, or another doubt; inactive = no such curve, though single readings can be large; an effect the other way counts as inactive or inconclusive. Unless noted, % is set by controls: 0 for no effect and ±100 for the full control effect; potency is the fitted concentration of half-maximal effect.

`CCOc1ccc(C2=Cc3cc(OC)c(OC)cc3C(=C(Cl)Cl)O2)cc1` gave TexasRed fluor -19%, Tau FP inhib inconclusive, Tau fluor cs inconclusive, Tau ThT inhib 18µM*, TRb SRC2 PPI 28µM* and RGS12 GoLoco inh -10%.
For CCN1/C(=C/C=C/c2oc3ccc4ccccc4c3[n+]2CC)Oc2ccc3ccccc3c21 the results were TexasRed fluor 50µM*[fluorescent], Tau FP inhib inconclusive, Tau fluor cs 2.8µM*[fluorescent], Tau ThT inhib 1.1µM*, TRb SRC2 PPI 10µM* and RGS12 GoLoco inh -160%.
`COc1ccccc1NS(=O)(=O)c1cc([N+](=O)[O-])ccc1N/N=C/c1c(C)[nH]c2ccccc12` gave TexasRed fluor -1%, Tau FP inhib inconclusive, Tau fluor cs 6.3µM*[quencher], Tau ThT inhib 3.2µM*, TRb SRC2 PPI -2% and RGS12 GoLoco inh 181%.
For COc1ccc(-c2c(N)nnc3c2[nH]c2ccccc23)cc1OC the results were TexasRed fluor 1%, Tau FP inhib -12%, Tau fluor cs -24%, Tau ThT inhib inconclusive and TRb SRC2 PPI 3%.
`O=[N+]([O-])c1ccc(N/N=C/c2c[nH]c3ccccc23)c(S(=O)(=O)Nc2ccc(Cl)cc2)c1` gave TexasRed fluor 1%, Tau FP inhib -11%, Tau fluor cs 3.2µM*[quencher], Tau ThT inhib 3.2µM*, TRb SRC2 PPI 4% and RGS12 GoLoco inh 28%.
Screening COc1ccc2c(c1)C(=NNC(=O)c1ccccn1)c1cc(OC)ccc1-2 returned TexasRed fluor 1%, Tau FP inhib -8%, Tau fluor cs -10%, Tau ThT inhib inconclusive, TRb SRC2 PPI -27% and RGS12 GoLoco inh 11%.
`COc1ccc(S(=O)(=O)NN(C)C(=O)c2nn(-c3ccccc3)ccc2=O)cc1` gave TexasRed fluor -5%, Tau FP inhib 0%, Tau fluor cs -1%, Tau ThT inhib -9%, TRb SRC2 PPI -5% and RGS12 GoLoco inh 11%.
Screening CCCCOP(=O)(OCCCC)C(O)c1ccc(F)cc1 (centres undefined) returned TexasRed fluor -5%, Tau FP inhib 8%, Tau fluor cs -8%, Tau ThT inhib -1%, TRb SRC2 PPI 2% and RGS12 GoLoco inh 0%.
COc1cc(Nc2nc(SCc3ccc(Cl)cc3)nc3ccccc23)cc(OC)c1 was read as TexasRed fluor -6%, Tau FP inhib inconclusive, Tau fluor cs inconclusive, Tau ThT inhib inconclusive and TRb SRC2 PPI 4%.
For Cc1[nH]c2ccccc2c1/C=N/Nc1nncn1N the results were TexasRed fluor -6%, Tau FP inhib -5%, Tau fluor cs inconclusive, Tau ThT inhib 14µM*, TRb SRC2 PPI 3% and RGS12 GoLoco inh 12%.
`COC(=O)CN1C(=O)S/C(=C/c2ccc(N3CCCCC3)o2)C1=O` gave TexasRed fluor 19%, Tau FP inhib inconclusive, Tau fluor cs -24%, Tau ThT inhib 25µM*, TRb SRC2 PPI -8% and RGS12 GoLoco inh 203%.
Screening CS(=O)(=O)N1CCN(c2ccc(NC(=S)NC(=O)c3cccs3)cc2)CC1 returned TexasRed fluor -3%, Tau FP inhib 2%, Tau fluor cs -13%, Tau ThT inhib inconclusive, TRb SRC2 PPI -6% and RGS12 GoLoco inh 32%.
O=c1cc(-c2ccc(O)cc2)oc2ccc(O)cc12 was read as TexasRed fluor inconclusive, Tau FP inhib -12%, Tau fluor cs -5%, Tau ThT inhib inconclusive, TRb SRC2 PPI -7% and RGS12 GoLoco inh 10%.
For O=C(/C=C/c1ccc(O)cc1)c1ccccc1O the results were TexasRed fluor -4%, Tau FP inhib 5%, Tau fluor cs inconclusive, Tau ThT inhib 18µM*, TRb SRC2 PPI 2% and RGS12 GoLoco inh 46%.
`O=C(Nc1ccc(N2CCOCC2)c2nonc12)C1CCCC1` gave TexasRed fluor 0%, Tau FP inhib inconclusive, Tau fluor cs -17%, Tau ThT inhib inconclusive, TRb SRC2 PPI -4% and RGS12 GoLoco inh 6%.
Screening C[N+]1(CC2COC3(CCCCC3)O2)CCCC1 (centres undefined) returned TexasRed fluor 0%, Tau FP inhib -10%, Tau fluor cs 1%, Tau ThT inhib -2%, TRb SRC2 PPI 1% and RGS12 GoLoco inh 10µM*.
For O=S(=O)(Nc1ccc(Br)cc1F)c1ccc2nc(-c3ccccc3)[nH]c2c1 the results were TexasRed fluor -1%, Tau FP inhib 14µM*, Tau fluor cs -14%, Tau ThT inhib inconclusive and TRb SRC2 PPI -5%.
For O=C(OCC(=O)N1CCOCC1)c1ccccc1SCC(=O)N1CCCC1 the results were TexasRed fluor 0%, Tau FP inhib 0%, Tau fluor cs 0%, Tau ThT inhib 0%, TRb SRC2 PPI -1% and RGS12 GoLoco inh 0%.
For CCC(=O)Nc1ccc(-n2nnnc2SCC(=O)NNC(=O)c2ccco2)cc1 the results were TexasRed fluor -1%, Tau FP inhib -9%, Tau fluor cs 19%, TRb SRC2 PPI 2% and RGS12 GoLoco inh 3%.
Screening COc1ccc2c(c1)OCc1c-2oc2cc(OC)ccc12 returned TexasRed fluor 0%, Tau FP inhib inconclusive, Tau fluor cs inconclusive, Tau ThT inhib 8.9µM*, TRb SRC2 PPI 4% and RGS12 GoLoco inh -4%.
`O=C(Nc1ccccc1)Nc1nc(-c2ccccc2)cs1` gave TexasRed fluor -3%, Tau FP inhib inconclusive, Tau fluor cs -27%, Tau ThT inhib 6%, TRb SRC2 PPI 1% and RGS12 GoLoco inh -2%.
Screening Cc1nn(-c2ccccc2)c(OC(=O)C(C)C)c1Sc1ccccc1 returned TexasRed fluor -2%, Tau FP inhib -14%, Tau fluor cs -14%, Tau ThT inhib inconclusive and TRb SRC2 PPI -5%.
Screening O=C(NCCc1c[nH]c2ccccc12)C1CCC(Cn2c(=S)[nH]c3ccccc3c2=O)CC1 (centres undefined) returned TexasRed fluor -3%, Tau FP inhib 0%, Tau fluor cs 4µM*[quencher], Tau ThT inhib inconclusive, TRb SRC2 PPI 1% and RGS12 GoLoco inh 10%.
`CCOc1ccc(-c2cnc(NCc3ccc(C(F)(F)F)cc3)n2C)cc1` gave TexasRed fluor 5%, Tau FP inhib 10%, Tau fluor cs inconclusive, Tau ThT inhib inconclusive and TRb SRC2 PPI 1%.

High-throughput results as filed in PubChem BioAssay.
